# Measured values taken from PubChem BioAssay (Tox21).
# Results filed as inconclusive are left out. Where a call stands in place of a potency, no number is given. The source made the active and inactive calls. Calls come from the whole dose curve; as a rule, active = well fitted cell-killing curve with a large enough effect in the repeat runs; inconclusive = weak or mixed curves, or effect the other way; inactive = no such curve, though single readings can be large or run the other way.
# Assay: qHTS assay to identify small molecule antagonists of the sonic hedgehog signaling (Shh) pathway - cell viability counter screen (AID 1259367); note: nearly all actives have a fitted effect of over 55% in size
# Details: NIH/3T3 Gli1-Luc viability, CellTiter-Fluor, 24 h; series mostly up to 92.4 µM
# Excerpt: National Center for Advancing Translational Sciences [NCATS]
# NIH Chemical Genomics Center [NCGC]
# U.S. Environmental Protection Agency [EPA]
# National Institutes of Environmental Health Sciences [NIEHS]
# National Toxicology Program [NTP]
# U.S. Food and Drug Administration [FDA]
# The sonic hedgehog (Shh) pathway is essential for normal embryonic development. Dysregulation of the Shh pathway can cause severe developmental defects in organs. Therefore chemicals that interfere with the pathway are potential developmental toxicants. A cell line designated 3T3Gli1-Luc (DMB/OARSA/CFSAN/FDA, Laurel, MD), a NIH/3T3 derived clone containing stably integrated Gli1-Luc reporter is used to detect chemical interference of the Shh pathway, by changes in the expression of the firefly Luc gene under the control of the Gli1 transcriptional response element. This cell line was used to screen Tox21 libraries for identifying and prioritizing the potential developmental toxicants that interfere Shh pathway. Conditioned medium-stimulated mode was used to screen for chemicals inhibiting Shh signaling. The cytotoxicity of the compounds was tested in parallel by measuring the cell viability using CellTiter-Fluor assay system (Promega, Madison, WI) in the same wells.
# Tox21 Assay Protocol Summary:
# 3T3 Gli1-Luc cells were dispensed at 2,000 per well in 5uL of culture medium into white solid bottom 1536-well plates (Greiner Bio-One, Monroe, NC) using a Multidrop Combi (Thermo Scientific, Waltham, MA) dispenser. The assay plates were incubated at 37 C and 5% CO2 for 4hr, and then 23nL of compounds dissolved in DMSO and positive control were transferred using a Pintool station (Wako, San Diego, CA). The compound transfer was followed by the addition of 1ul conditioned medium or assay buffer using two separate tips of Flying Reagent Dispenser (FRD, Aurora Discovery, San Diego, CA). The assay plates were incubated at 37C and 5% CO2 for 24hr. For viability read, after 23hr of compound treatment, 1uL of CellTiter-Fluor reagent (Promega Corporation, Madison, WI) was added to each well of the assay plates using Flying Reagent Dispenser (FRD, Aurora Discovery, San Diego, CA) and incubated the assay plates at 37C for 1hr. The fluorescence signal was quantified using a ViewLux plate reader (Perkin Elmer, Shelton, CT).
# Potency is the fitted concentration of half-maximal effect.
Compound,"viability change, negative = cytotoxic",Potency
COC(=O)C1CC(=O)C(C(=O)OC)CC1=O (stereo not given),1.71% [at 8.39 µM] (inactive),–
CCCCC(CC)COCCO (stereo not given),–,inactive
C=CC(OCC)OCC,–,inactive
OCCN(CCO)c1cccc(Cl)c1,–,inactive
COC(=O)CCc1ccc(OCC(O)CNC(C)C)cc1 (stereo not given),–,inactive
O=C1c2cccc3c2[C@H](CCC3)CN1[C@@H]1CN2CCC1CC2,–,inactive
O=C1CCCC(=O)O1,–,inactive
C[Si](C)=O,0.12% [at 8.39 µM] (inactive),–
CC(=O)NCCCCCC(=O)O,–,inactive
COc1cc(N)ccc1C,–,inactive
O=C(O)c1ccc(Cl)cc1Cl,–,inactive
CC(CN)CC(C)(C)CCN (stereo not given),–,inactive
BrCCCCCBr,–,inactive
CCCC(=O)C(C)=O,–,inactive
O=C(OCc1ccccc1)C(=O)OCc1ccccc1,–,inactive
CN(C)C(=O)CNC(=O)Cc1ccccc1,–,inactive
COc1ccc(C2CNC(=O)C2)cc1OC1CCCC1 (stereo not given),–,inactive
C=CCCCCCCCCCCCC,–,inactive
Cc1ccccc1OCC(O)CO (stereo not given),–,inactive
COc1ccc2c(c1OC)C(=O)O[C@@H]2[C@H]1c2c(cc3c(c2OC)OCO3)CCN1C,–,3.35 µM (active)

Compound,"viability change, negative = cytotoxic",Potency
O=C(O)Cc1cn(-c2ccccc2)nc1-c1ccc(Cl)cc1,–,inactive
CCCCCCOc1ccccc1C(N)=O,–,inactive
CCCCCCOC(=O)CC,–,inactive
C=C(C)C(=O)OCCOP(=O)(O)OCCOC(=O)C(=C)C,–,inactive
CCNC(=O)C1CC(C)CCC1C(C)C (stereo not given),–,inactive
CNS(=O)(=O)CCc1ccc2[nH]cc(C3CCN(C)CC3)c2c1,–,inactive
C=Cc1ccccn1,–,inactive
CC(C)c1ccc2cc(C(C)C)ccc2c1,–,inactive
COCCOCCOCCOCCOCCO,–,inactive
NS(=O)(=O)c1ccc(NC(=O)CCC(=O)O)cc1,–,inactive
C=C(C)C(=O)OCC(C)(C)COC(=O)C(=C)C,–,inactive
CCCCNc1ccc(C(=O)OCCN(C)C)cc1,–,inactive
CCc1ccc(C=O)cc1,–,inactive
NS(=O)(=O)c1cc2c(cc1Cl)CN(C1CCCCC1)C2=O,–,inactive
CC(C)=CCOC(=O)c1ccccc1,–,inactive
COCCc1ccc(OCC2CO2)cc1 (stereo not given),–,inactive
COCCOC(=O)C1=C(C)NC(C)=C(C(=O)OC(C)C)C1c1cccc([N+](=O)[O-])c1 (stereo not given),–,inactive
Cc1cc(NC(=O)C2=C(O)c3ccccc3S(=O)(=O)N2C)no1,–,inactive
CCOC(=O)c1ncn2c1CN(C)C(=O)c1cc(F)ccc1-2,–,inactive
CC(C)NCC(O)COc1cccc2[nH]ccc12 (stereo not given),–,inactive
